Data on 66 compounds can be found in PubChem BioAssay AID1741 (Vanderbilt High Throughput Screening Facility, 2009).

Hit rate of the full screen: of about 1,700 compounds, about 150 (8.8%) were called active. Another 19% or so got no clear call; they are omitted. A selection follows. A number with no mark means an inactive call.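 Rule for the calls: active = fluorescence change differing from the plate's solvent-only control wells at 99.7% confidence in both duplicates, whether higher or lower; inconclusive = differs from solvent controls in only one of two duplicates; inactive = the rest.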

Chain of Muscarinic acetylcholine receptor M4 (Rattus norvegicus) (P08485 whole entry, looked up): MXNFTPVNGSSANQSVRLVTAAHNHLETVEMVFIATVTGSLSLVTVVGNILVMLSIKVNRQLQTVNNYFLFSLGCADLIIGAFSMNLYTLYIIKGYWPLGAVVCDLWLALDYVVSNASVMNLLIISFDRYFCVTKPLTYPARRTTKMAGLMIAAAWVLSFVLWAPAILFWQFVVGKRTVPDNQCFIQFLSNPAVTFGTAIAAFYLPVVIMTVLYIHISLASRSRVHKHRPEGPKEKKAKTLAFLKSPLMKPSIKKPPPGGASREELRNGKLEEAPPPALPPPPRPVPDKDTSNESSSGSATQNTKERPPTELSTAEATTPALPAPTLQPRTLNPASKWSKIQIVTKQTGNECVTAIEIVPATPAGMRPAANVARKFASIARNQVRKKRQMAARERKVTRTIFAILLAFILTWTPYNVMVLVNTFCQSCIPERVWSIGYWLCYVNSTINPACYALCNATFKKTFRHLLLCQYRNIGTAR

This test concerns the target Muscarinic acetylcholine receptor M4 (Rattus norvegicus) (UniProt P08485). Briefly: rat M4 muscarinic receptor activation – cell-based, agonist mode, counter-screen for M1 allosteric modulator project, confirmation (AID 1741). To be noted: CHO M4/Gqi5 cells, Fluo-4 calcium fluorescence, at 10 µM, actives lie on both sides. (Counterscreens check selectivity or assay interference.)
Take `CCOc1cc(N2CCOCC2)c(OCC)cc1NC(=O)COc1cccc2cccnc12`: the fluorescence change (max-min) was -39.2. Take `Cc1ccc(S(=O)(=O)Nc2ccc3ncccc3c2)cc1`: the fluorescence change (max-min) was -7.21.

For the compound `CCOc1cc(-c2nc3cc(C)ccn3c2NCC2CCCO2)ccc1O` (stereo unspecified), the fluorescence change (max-min) is -60.7. To `Cc1nn2c(c1-c1ccccc1)N=C(c1ccco1)CC2c1ccccc1` (stereo unspecified) belongs 5.67; to `O=C(NCCC1=CCCCC1)C1CCN(Cc2cnn(-c3ccccc3)c2-n2cccc2)CC1`, -67.1.

As for `CCOc1ccc(NC(=O)N2CC=C(n3c(=O)[nH]c4ccccc43)CC2)cc1`, the fluorescence change (max-min) is -26.4.

For the compound `COc1ccccc1NC(=O)CSc1nnc(Cn2nnc(-c3ccccc3)n2)n1-c1ccccc1`, the fluorescence change (max-min) is -51.1.

Take `CC(C[N+](C)(C)C)OC(N)=O` (stereo unspecified): the fluorescence change (max-min) was 11.8. For `O=C(CSc1nnc(-c2ccco2)n1Cc1ccccc1)NC(=O)NCc1ccco1` the value was -23.1; for `COc1ccc(NC(=O)C2CCCN(S(=O)(=O)c3cccc4cccnc34)C2)cc1OC` (stereo unspecified), -56.1; for `COc1ccc2nc(N3CCCC(O)C3)c(C#N)cc2c1` (stereo unspecified), 176 (active). Take `CN1C(=O)c2ccc(NC(=O)c3c(F)c(F)c(F)c(F)c3F)cc2C1=O`: the fluorescence change (max-min) is -27.8. As to `O=C(NCCc1ccc2c(c1)OCCO2)c1cc2ccccc2o1`, the fluorescence change (max-min) is -9.99.

On to `Cn1c(C(=O)NCCc2ccsc2)cc2c(=O)n(C)c3ccccc3c21`, for which the fluorescence change (max-min) was -42.5.

On to `COc1ccccc1N1CCN(C(=O)c2c(-c3c(Cl)cccc3Cl)noc2C)CC1`, for which the fluorescence change (max-min) was -27. Turning to `O=C(Cn1cc(C(=O)c2cccs2)c2ccccc21)NCc1cccs1`, the fluorescence change (max-min) was -25. As to `CCn1c(NCCc2ccc(OC)c(OC)c2)nc2c1c(=O)n(C)c(=O)n2C`, the fluorescence change (max-min) was -47.9. With `CCN(CC)c1ccc2cc(C(=O)O)c(=O)oc2c1`, the fluorescence change (max-min) was 137. Regarding `COc1ncnc2c1N=C1CC(C)(C)CC(N)=C1S2`, the fluorescence change (max-min) was 136 (active).

As for `COc1ccc(Nc2oc(-c3ccccc3Cl)nc2C#N)cc1`, the fluorescence change (max-min) is -74.3. Regarding `CCOC(=O)c1cc2n(c1N)-c1ccccc1C2=O`, the fluorescence change (max-min) was 2020 (active).

For `O=C1c2ccccc2-c2ncnc3c(N4CCOCC4)cc(N4CCOCC4)c1c23`, the fluorescence change (max-min) was -22.7. For `CC(NC(=O)CSc1nc2c(cc1C#N)CN(C)CC2)c1ccccc1` (stereo unspecified) the value was -18.9; for `COc1cccc(-n2cc3c(c2-c2ccccc2)c(=O)n(C)c(=O)n3C)c1`, -42.2. Regarding `CC1CCCC(C)N1C(=O)CN1CCN(c2nc(-c3ccc(F)cc3)cs2)CC1` (stereo unspecified), the fluorescence change (max-min) is -9.73. As for `COc1ccc(C2C(C(=O)N3CCN(c4ccc(OC)cc4)CC3)c3ccccc3C(=O)N2C)cc1` (stereo unspecified), the fluorescence change (max-min) is -57.8. As to `Cc1cc(NC(=O)COc2ccc(Cl)cc2Cl)n(CCC#N)n1`, the fluorescence change (max-min) was -13.8. Turning to `c1ccc2c(c1)OCC(CNc1ncnc3nc[nH]c13)O2` (stereo unspecified), the fluorescence change (max-min) is 1130 (active). To `COCCNC(=O)C(c1ccc(C)o1)N(Cc1cccs1)C(=O)c1snc(C(N)=O)c1N` (stereo unspecified) belongs -6.44; to `Cc1nc(CNS(=O)(=O)c2ccc(Oc3ccccc3)cc2)cs1`, 2.92. As for `CCOc1ccc2nc(N3CCCN(C(=O)Nc4ccccc4C)CC3)c(C#N)cc2c1`, the fluorescence change (max-min) is 246 (active).

`FC(F)(F)COc1nc(N2CCCCC2)nc(N2CCNCC2)n1`: the fluorescence change (max-min) is -26.5. To `N#CC1=C(N)Oc2c(sc3ccccc23)C1c1ccco1` (stereo unspecified) belongs 50; to `COc1ccccc1NC1=NC(c2ccc(Cl)cc2)N=C(N)N1` (stereo unspecified), -38.9. Turning to `Fc1ccc2[nH]c3c(N4CCSCC4)ncnc3c2c1`, the fluorescence change (max-min) is -68.8.

For `Nc1ccc(SCCN2C(=O)c3ccccc3C2=O)cc1`, the fluorescence change (max-min) is -77.3.

Consider `CCCN1CC=C2C(C#N)=C(N)C(C#N)(C#N)C(c3cc(OC)ccc3OC)C2C1` (stereo unspecified), for which the fluorescence change (max-min) is 84.1. For `CCOc1nc(-c2ccc(OC)cc2)ccc1-c1noc(-c2cc(OC)c(OC)c(OC)c2)n1`, the fluorescence change (max-min) is 18.4. Turning to `Cc1cc2cc(CN(Cc3cccs3)Cc3nnnn3CC3CCCO3)c(=O)[nH]c2cc1C` (stereo unspecified), the fluorescence change (max-min) was -27. For `CC(C)(C)c1cc(CN2CCN(CCC#N)CC2)cc(C(C)(C)C)c1O` the value was -27.3.

As for `CC(=O)Nc1ccc(NC(=O)CN2CCCC(C)C2)c(Cl)c1` (stereo unspecified), the fluorescence change (max-min) was -37.2. For `COc1ccc(CCNC(=O)C2CCN(c3nn4c(=O)cc(C)nc4s3)CC2)cc1OC`, the fluorescence change (max-min) is -40. As to `COc1ccc(C(C(O)C(=O)c2c[nH]c3ccccc23)N2CCN(c3ccccc3)CC2)cc1` (stereo unspecified), the fluorescence change (max-min) was -6.79. With `CCN=C1SC(CC(=O)Nc2ccc(C)cc2)C(=O)N1CC` (stereo unspecified), the fluorescence change (max-min) was -71.4 (active). Consider `COc1ccc(N(CC(=O)NC(C)(C)C)C(=O)c2ccco2)cc1`, for which the fluorescence change (max-min) was -53.4. Consider `O=C(c1ccccc1)c1ccc(OC(=O)N2CCCC2)cc1`, for which the fluorescence change (max-min) is -25.9. Take `CC(=O)OC(C)C[N+](C)(C)C` (stereo unspecified): the fluorescence change (max-min) was 146 (active).

`C(=N\n1cnnc1)/c1cccnc1`: the fluorescence change (max-min) was -25.3. Consider `O=C(Nc1cccc(NC(=O)N2CCN(c3ccccc3)CC2)c1)N1CCN(c2ccccc2)CC1`, for which the fluorescence change (max-min) is -12.4. `CCCOc1ccccc1C1CC(=O)Nc2cc3c(cc21)OCO3` (stereo unspecified): the fluorescence change (max-min) was -71.7. With `COc1ccc2[nH]c(=O)c(CN(CC3CCCO3)C(=O)Nc3ccccc3)cc2c1` (stereo unspecified), the fluorescence change (max-min) was -53.6. As to `O=C(O)c1ccc(COCC(F)(F)F)cc1`, the fluorescence change (max-min) is -14.

As to `O=C(Nc1nc(-c2ccc3c(c2)OCO3)cs1)c1ccncc1`, the fluorescence change (max-min) is -52. Consider `COC(=O)c1ccc(CSc2nc3ccccc3c(=O)n2-c2cccc(OC)c2)o1`, for which the fluorescence change (max-min) is -28.9. In the case of `CCOc1ccc2[nH]c(=O)c(CN(Cc3nnnn3Cc3ccccc3)CC3CCCO3)cc2c1` (stereo unspecified), the fluorescence change (max-min) was -7.46. For `CC(C)OCCCNc1ncnc2c1[nH]c1ccc(F)cc12` the value was -4.51. As to `COc1cccc2c(C)c(C(=O)O)[nH]c12`, the fluorescence change (max-min) is -9.04. Regarding `COc1cc(C(=O)Nc2oc(-c3ccccc3)c(-c3ccccc3)c2C#N)cc(OC)c1OC`, the fluorescence change (max-min) is -47.4. For `COc1ccccc1N1CCN(C(=O)c2cn(-c3ccccc3)nc2-c2cccnc2)CC1`, the fluorescence change (max-min) is -73.3. For `Cc1nc2ccccc2c2oc(C(=O)NCC3CCCO3)cc12` (stereo unspecified) the value was -66.7; for `O=C(Nc1cccc(-c2nnc(-c3ccccc3)o2)c1)C1CCCO1` (stereo unspecified), -67.5; for `Cc1ccc2oc(=O)c3cnn(CC(=O)N4CCN(c5ccccn5)CC4)c3c2c1`, -22.

`COc1ccc(N(C(=O)c2cccnc2)S(=O)(=O)c2ccc3c(c2)n(C)c(=O)n3C)cc1`: the fluorescence change (max-min) was -59.4. Turning to `CCOC(=O)C1CCCN(C(=O)c2ccc(CS(=O)(=O)c3ccc(Br)cc3)o2)C1` (stereo unspecified), the fluorescence change (max-min) is -59.9. `O=C(CSCc1cccs1)N1CCCC1`: the fluorescence change (max-min) was -76.4. On to `c1n[nH]c(NCc2ccc3c(c2)OCO3)n1`, for which the fluorescence change (max-min) is -28.2.
